Bioassay records as filed in PubChem.
KinaseGlo FLuc: counter-screen: inhibitors of Kinase-Glo firefly luciferase. AID 1379. Q27757. Potency, µM (highest dose often 38.3 µM), without a hit: at the top dose activity change, negative = inhibition, hits mostly inhibitors. 0.28% of 200,000 active. Kinase-Glo luciferase, ATP luminescence, 8 min; also: nearly all actives have a fitted effect of over 60% in size
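Kinase-Glo luciferase light output from ATP and luciferin was measured with 10 uM ATP, within the enzyme's linear range. Buffer: 50 mM imidazole pH 7.2, 50 mM KCl, 7 mM MgCl2, 0.01% Tween 20, 0.05% BSA; luminescence read after 8 min at ambient temperature.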
Tau fibril FP: tau fibrillization inhibition (FP); P10636; K18 P301L tau heparin fibrillization, Alexa594 FP, 6 h; Potency, µM (series often up to 57.7 µM), for inactives: top-dose activity, negative = inhibition, hits mostly inhibitors; 0.39% of 280,000 active; AID 1468; also: nearly all actives have a fitted effect of over 55% in size
Target sequence (P10636 561-689 P618L limits assumed): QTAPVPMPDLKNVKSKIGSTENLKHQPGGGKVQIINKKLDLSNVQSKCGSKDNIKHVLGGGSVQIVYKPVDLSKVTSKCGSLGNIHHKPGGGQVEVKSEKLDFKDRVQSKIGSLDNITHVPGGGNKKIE
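Read-out: fluorescence polarization of Alexa 594-labeled tau (0.24 uM), 555 nm excitation, 632 nm emission. Mixtures held 15 uM unlabeled K18 P301L, compound and 20 uM heparin, pH 7 acetate buffer, incubated 6 hr at 37 C.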
Tau fibril ThT: tau fibrillization inhibition (ThT binding); recombinant tau K18 P301L, heparin-induced fibrillization, ThT fluorescence; 2.1% of 270,000 active; Potency, µM (doses to about 57.4 µM), without a hit: top-dose activity, negative = inhibition, usual class: inhibitors; also: nearly all actives have a fitted effect of over 55% in size
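ThT emission at 510 nm, taken 1 hr after adding 30 uM dye, quantifies aggregates formed when 20 uM heparin acts on human tau K18 P301L for 6 hr at 37 C.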
NPSR antagonist: antagonists of human neuropeptide S receptor cAMP signaling. CHO-NPSR cells, cAMP TR-FRET, antagonist mode. Potency, µM (titrated, usually from 38.3 µM), inactives show at the top dose activity change, negative = inhibition, actives largely listed as inhibitors. 1% of 220,000 active. AID 1461; also: nearly all actives have a fitted effect of over 50% in size
Target sequence (Q6W5P4 whole entry, looked up): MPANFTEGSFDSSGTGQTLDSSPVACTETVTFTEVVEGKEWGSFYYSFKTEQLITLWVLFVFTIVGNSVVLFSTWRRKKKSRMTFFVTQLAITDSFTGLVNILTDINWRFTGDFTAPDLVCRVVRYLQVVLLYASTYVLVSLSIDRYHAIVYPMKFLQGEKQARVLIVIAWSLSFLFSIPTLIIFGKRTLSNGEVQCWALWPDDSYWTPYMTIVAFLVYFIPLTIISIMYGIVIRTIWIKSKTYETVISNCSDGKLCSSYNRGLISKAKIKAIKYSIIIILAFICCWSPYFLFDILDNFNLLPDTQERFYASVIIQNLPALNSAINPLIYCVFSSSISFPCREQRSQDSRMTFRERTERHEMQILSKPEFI
Tau fluor cs: counter-screen for tau fibril formation inhibitors. tau K18 P301L (four-repeat tau fragment) Alexa594 fluorescence, heparin fibrillization. Potency, µM (highest dose often 57.7 µM), for inactives: at the top dose activity change, negative = decrease. 0.93% of 280,000 active. AID 1463; also: nearly all actives have a fitted effect of over 55% in size
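Human K18 P301L tau (15 uM unlabeled plus 0.24 uM Alexa 594-labeled, final) in 100 mM sodium acetate pH 7 was mixed with compound and 20 uM heparin and incubated 6 hr at 37 C.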
* hit, by the source's call; ? = inconclusive; . = not tested or not shown; [ ] = dose if it differs, or a comment. Sampled rows, rich in hits. Any-hit rate of the full collection: about 3.3%. Calls follow the shape of the dose curve; as a rule, active = well fitted curve in the direction sought with a large enough effect; inconclusive = small, poorly fitted or top-dose-only effect, or another doubt; inactive = no such curve, though single readings can be large; an effect the other way counts as inactive or inconclusive. % is scaled to controls: 0 for no effect and ±100 for the full control effect; potency is read from the fitted curve at half-maximal effect.

SMILES	KinaseGlo FLuc	Tau fibril FP	Tau fibril ThT	NPSR antagonist	Tau fluor cs
CCC(Oc1ccccc1F)C(=O)N1CCC(c2nc3ccccc3s2)CC1 (stereo not drawn)	.	3%	?	.	-11%
Oc1nc(Nc2ccc(Cl)cc2Cl)sc1/C=C1\C=Nc2ccccc21	-1%	9%	8.9µM*	-19%[46.1 µM]	?
CC(=O)Nc1ccc(NS(=O)(=O)c2ccc3[nH]c4c(c3c2)CCCCC4)cc1	.	-6%	?	.	16µM*[quencher]
Cc1cc(SCC(=O)c2ccc(O)c(O)c2)nc2ccccc12	-1%	-6%	?	-1%	28µM*[quencher]
Cc1cc(C(=O)N/N=C/c2ccc3c(c2)OCO3)c(C)o1	13µM*	-5%	?	8%	-14%
O=C(O)c1ccc(N/N=C/c2ccc3c(c2)OCO3)cc1	4µM*	-1%	?	55%	?
O=C(/C=C\Nc1ccccn1)c1ccccc1	?	-3%	-13%	5%[46.1 µM]	-2%
O=C1Nc2ccc([N+](=O)[O-])cc2OC1CCN1CCOCC1 (stereo not drawn)	2%	-2%	-16%	1%	-5%
O=C(O/N=C/c1ccc2c(c1)OCO2)c1ccccc1Cl	11µM*	4%	2%	-22%[46.1 µM]	2%
CCc1ccc(NC(=O)c2ccc(CN3CC(=O)N4CCCCC4C3=O)cc2)cc1 (stereo not drawn)	.	4%	-2%	.	-6%
COC(=O)c1ccc(NC(=O)c2cc(S(=O)(=O)N3CCc4ccccc43)cn2C)cc1	.	9%	?	.	-26%
CCS(=O)(=O)N1CC(=O)N(c2ccc(Cl)cc2C)C(C)(C(=O)NC2CCCCC2)C1 (stereo not drawn)	.	-6%	1%	.	-7%
Oc1ccc(-c2csc(-c3c[nH]c4ccccc34)n2)c(O)c1	-1%	?	6.3µM*	-21%	10µM*[quencher]
COc1ccccc1Nc1ccc(Nc2ccccc2OC)nn1	.	13%	?	-20%[46.1 µM]	?
Cc1[nH]c2ccccc2c1C(C#N)(C#N)C1C(=O)c2ccccc2C1=O	.	?	6.3µM*	1%	4.5µM*[quencher]
COC(=O)C1=C(C)N(Cc2ccccc2)C(=O)/C1=C\c1ccco1	.	-12%	16µM*	?	?
Cc1cccc2cc(C(c3nnnn3CC3CCCO3)N3CCc4ccccc4C3)c(=O)[nH]c12 (stereo not drawn)	2%	-4%	?	-7%[46.1 µM]	-1%
Cc1ccc(C)c(/C=C/C(=O)c2ccccc(=O)c2O)c1	-1%	?	22µM*	13µM*	?
O=S(=O)(Nc1ccc(-c2csc(-c3ccccc3)n2)cc1)c1ccccc1	0%	?	1%	?	?
Cc1cccc(CSc2cccc3cccnc23)c1	-9%	-2%	-20%	3.2µM*	-14%
Cc1ccccc1NC(=O)c1cc2c(-c3ccccc3)nn(-c3ccccc3)c2s1	.	?	9%	.	-16%
Cn1c(O)c(C2=c3ccccc3=NC2=O)sc1=Nc1ccc(Cl)cc1	-2%	15%	10µM*	-23%[46.1 µM]	?
COc1cc2ccccc2cc1C(=O)Nc1cccc(-c2nc3cc(C)c(C)cc3o2)c1	.	-1%	-14%	.	-2%
Oc1[nH]c2ccc(Br)cc2c1N=NC(=S)N1CCOCC1	.	0%	10µM*	?	?
CCC(=O)Nc1c(C#N)c2nc3ccccc3nc2n1C1CCCCC1	2%	7%	-12%	-13%[46.1 µM]	2%
O=Cc1s/c(=N\S(=O)(=O)c2ccccc2)n(CCCCl)c1Cl	-2%	?	28µM*	10µM*	-12%
COc1ccc2oc(=O)c(-c3csc(Nc4ccc(O)cc4)n3)cc2c1	-1%	-15%	2.2µM*	-28%	3.2µM*[quencher]
O=C(c1ccccc1F)N1CCN(c2ccc([N+](=O)[O-])c(NCc3cccnc3)c2)CC1	.	5%	16µM*	40%	-15%
Nc1c(C(=O)NC2CC2)sc2nc3c(c(-c4ccco4)c12)CC/C3=C/c1ccco1	-13%	?	8.9µM*	-10%	?
CCOC(=O)CCCNC(=O)N1CCc2nc(COc3ccccc3)c3c(c2C1)CO[C@@H](C)C3	0%[7.66 µM]	0%[11.6 µM]	-1%[11.5 µM]	.	-7%[11.6 µM]
